Values joined by “and” are separate entries in the source; they are usually repeats but may differ in a detail not shown here. Equal values may be shown once. Results filed as inconclusive are left out. Active and inactive are the calls of the source. Calls follow the shape of the dose curve; as a rule, active = well fitted cell-killing curve with a large enough effect; inconclusive = small, poorly fitted or top-dose-only effect, or effect the other way; inactive = flat fitted curve, though single readings scatter.
% is scaled to controls: 0 for no effect and ±100 for the full control effect; potency is read from the fitted curve at half-maximal effect.

The nature of the first assay: qHTS assay for cell viability of HEK293 cells (AID 743288). Also: nearly all actives have a fitted effect of over 50% in size. The conditions noted are these: ATP luminescence (CellTiter-Glo), 18 h; max response: active compounds read low. The essentials: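 After 18 h compound exposure at 37 C, parental HEK293 cells (2,000/well) are lysed with CellTiter-Glo and luminescence is read following 30 min at room temperature.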
(Quantitative high-throughput screening tests each substance at several concentrations.)
As to `CN1[C@@H]2CC[C@H]1CC(OC(=O)C(CO)c1ccccc1)C2` (stereo partly specified), the max response was -4.41% (inactive).

In the case of `Nc1ccc(O)c(C(=O)O)c1`, the max response is -0.669% (inactive) and -7.83% (inactive).

Consider `CN(C)c1ccc(C(=C2C=CC(=[N+](C)C)C=C2)c2ccccc2)cc1`, for which the Potency is 3.55 µM (active).

Take `O=C(O)[C@H](O)[C@@H](O)[C@H](O)[C@H](O)CO`: the max response is -14.1% (inactive).

As for `COc1cc(CNC(=O)CCCC/C=C/C(C)C)ccc1O`, the max response is -3.17% (inactive) and -17.3% (inactive).

A short description of a further assay: qHTS assay for cell viability of the p53RE-bla HCT-116 cell line (AID 743292). Also: nearly all actives have a fitted effect of over 55% in size. The conditions noted are these: p53RE-bla HCT-116 viability, ATP luminescence, 16 h; series mostly up to 95 µM. In outline: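 Quantitative high-throughput format: compounds in DMSO were pinned onto p53RE-bla HCT-116 cells (4,000/well) and incubated 16 h at 37 C. Total intracellular ATP, read by CellTiter-Glo luminescence, reflects viable cell number.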
In the case of `CN1[C@@H]2CC[C@H]1CC(OC(=O)C(CO)c1ccccc1)C2` (stereo partly specified), the Potency entry was “inactive”.

In the case of `Nc1ccc(O)c(C(=O)O)c1`, the Potency result was “inactive”.

Take `CN(C)c1ccc(C(=C2C=CC(=[N+](C)C)C=C2)c2ccccc2)cc1`: the Potency was 3.98 µM (active).

With `O=C(O)[C@H](O)[C@@H](O)[C@H](O)[C@H](O)CO`, the Potency entry was “inactive”.

Turning to `COc1cc(CNC(=O)CCCC/C=C/C(C)C)ccc1O`, the Potency result is “inactive”.

Take `O=C1CN(/N=C/c2ccc([N+](=O)[O-])o2)C(=O)N1`: the Potency entry was “inactive”.

Values taken from PubChem BioAssay (NCATS).
